PvdQ inh – P. aeruginosa PvdQ acylase inhibition. inhibition, % at 10 µM. hit rate 0.063% among 340,000. purified PvdQ acylase, fluorescence plate reader; in the data active means inhibition above about 30%, passing the limit was not always enough; inconclusive means no clear call, values can overlap the other calls;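 further: 0% = vehicle neutral wells and 100% = reference inhibitor wells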
CFTR F508del cor – CFTR F508del correction in bronchial cells; AID 720511; activity (quench increase), % at 7.58 µM; hit rate 0.36% among 350,000; CFBE cells, YFP halide quenching; stimulated with forskolin plus potentiator P3; % fluorescence drop versus neutral controls;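 active means mean added fluorescence quench of at least 8% versus neutral control, with both replicates also reaching 8%; inconclusive means only one of the mean or replicate conditions met; inactive means mean below 8% and not both replicates reaching 8%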;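 further: cells transiently co-express mutant CFTR-F508del with the halide-sensitive YFP; corrector assay measuring rescue of mutant channel to the surface after 24 h compound exposure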
N-glyco inh – blocks N-linked glycosylation in D54 reporter cells | D54 ERlucT glycosylation luciferase reporter, 24 h; percent of 100 nM tunicamycin response | reporter increase, % at 12.5 µM | hit rate 0.23% among 360,000 | AID 588692;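 active means mean luciferase reporter signal, scaled so untreated is 0 and the glycosylation-blocking control 100, at or above a set limit in every replicate; inconclusive means mean reaches the limit but not every replicate does; inactive means mean below the limit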;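 further: luciferase carries N-glycosylation sites so blocking glycosylation raises the light; 0% = median of neutral control wells and 100% = median of 100 nM tunicamycin wells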
RAD52 anneal inh – inhibitors of human RAD52 DNA annealing. P43351. recombinant RAD52 DNA annealing, FRET fluorescence. inhibition, % at 18.7 µM. hit rate 0.46% among 360,000. AID 651710;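 active means every replicate showing at least 50% inhibition; inconclusive means mean inhibition at least 50% but not in every replicate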
RAD54 branch – blocks human RAD54 Holliday junction branch migration; FAM/BHQ fluorescence; AID 602329; inhibition, % at 10.4 µM; Q92698; hit rate 0.14% among 360,000;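 active means mean normalized replicate activity at least 40 and at least half of replicates scoring 40 or more; inconclusive means only one of the two criteria met; inactive means mean below 40 and under half of replicates reaching 40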;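 further: 0% = median of neutral control wells and 100% = median of positive control wells; inhibitors cause a drop in the FAM fluorescence signal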
dFosB activator – enhances mouse delta FosB homodimer DNA binding; P13346; purified delta FosB, TAMRA-CDK5 oligo fluorescence polarization; percent of positive-control signal above neutral wells; activation, % at 25 µM; hit rate 0.99% among 340,000;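 active means mean activation above about 17%, with every replicate also reaching it, limit read from the data, passing the limit was not always enough; inconclusive means only one of the two conditions met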
Target sequence (P13346 whole entry, looked up): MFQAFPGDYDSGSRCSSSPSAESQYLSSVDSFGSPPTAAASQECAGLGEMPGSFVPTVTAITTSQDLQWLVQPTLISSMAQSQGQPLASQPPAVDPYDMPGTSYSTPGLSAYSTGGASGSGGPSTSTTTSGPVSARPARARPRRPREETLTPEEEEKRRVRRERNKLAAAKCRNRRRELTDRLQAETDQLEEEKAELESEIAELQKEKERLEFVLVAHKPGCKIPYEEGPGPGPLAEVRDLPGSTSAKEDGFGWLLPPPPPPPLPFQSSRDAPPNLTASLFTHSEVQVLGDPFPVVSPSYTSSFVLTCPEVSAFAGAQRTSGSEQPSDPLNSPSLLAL
An asterisk follows results filed as active; ? = inconclusive; . = not tested or not shown; ! = a repeat was not active. An excerpt weighted towards active compounds, which were near 1.5% of everything screened.

SMILES	PvdQ inh	CFTR F508del cor	N-glyco inh	RAD52 anneal inh	RAD54 branch	dFosB activator
Cc1ccc(Nc2nc(CSc3nnc(-c4cccnc4)n3-c3ccccc3F)cs2)cc1	-5	8.6*	2	-26	.	-8
CN1[C@@H]2Cn3c(ccc(-c4ccc(F)cc4)c3=O)[C@H]1[C@@H](C(=O)NC1CCCCC1)[C@@H]2CO	.	1	.	6	8	.
O=C(C[C@@H]1CC[C@H]2[C@@H](COC[C@H](O)CN2S(=O)(=O)c2ccccc2)O1)NCc1ccc(-c2ccccc2)cc1	.	-1	.	80*	-7	.
COc1ccc(OCC(=O)Nc2cc(-c3nn(C)c(=O)c4ccccc34)ccc2OC)cc1	-5	.	-2	.	0	-14
CNC[C@H]1Oc2ncc(-c3cccc(C(=O)N(C)C)c3)cc2C(=O)N([C@H](C)CO)C[C@H]1C	.	-2	.	-4	-5	.
C[C@@H]1CCCCO[C@@H](CN(C)S(=O)(=O)c2cccs2)[C@@H](C)CN([C@H](C)CO)C(=O)c2cc(NC(=O)NC3CCCCC3)ccc2O1	.	2	.	.	-2	.
Cc1noc(C)c1NC(=O)N(C)C[C@@H]1Oc2ccc(NC(=O)NC3CCCCC3)cc2C(=O)N([C@H](C)CO)C[C@H]1C	.	0	.	-7	-1	.
O=C(Nc1ccc(F)cc1)N1CCCCN2[C@H](C1)[C@H](c1ccc(C#Cc3ccccc3)cc1)[C@@H]2CO	.	-1	.	-14	10	.
c1ccc2cc(-c3csnn3)ccc2c1	35*	.	0	.	0	-2
Cc1ccc(NCCCn2cnc(C(=O)Nc3ccc(C)c(C)c3)n2)cc1C	-25	1	-3	4	-25	-10
CCc1nc2ccc(C(=O)NCCc3c[nH]c4ccccc34)cn2c1N(C=O)CCC(C)C	.	4	64*	-101	9	.
CCC(=O)N(Cc1cc2ccc(C)cc2n2nnnc12)C1CCCCC1	-15	.	0	.	.	-6
O=C(C[C@@H]1C/C=C/CC[C@H](Cc2ccc(F)cc2)C(=O)OC[C@@H](Cc2ccccc2)NC1=O)N[C@H](CO)Cc1ccccc1	-10	3	126*	-15	1	-3
O=C(c1cccnc1)N1CC2(C1)[C@@H](c1ccccc1)[C@@H](CO)N2C(=O)c1cccnc1	.	0	.	-11	.	.
CCCNC(=O)N1CC(=O)N2[C@H](C1)[C@@H](c1ccc(-c3cccc(C)c3)cc1)[C@@H]2CO	.	-3	.	-5	.	.
Cc1noc(C)c1NC(=O)N(C)C[C@H]1Oc2ccc(NC(=O)Cc3ccccc3)cc2CC(=O)N([C@@H](C)CO)C[C@@H]1C	.	4	.	77*	-8	.
COCC(=O)N(C[C@H]1N[C@@H](CO)[C@@H]1c1ccc(C2=CCCC2)cc1)C(C)C	.	0	.	.	-1	.
CCOc1nc(NCc2ccco2)nc(Nc2ccc(OC)cc2)n1	2	.	1	.	9	0
Cc1ccc(S(=O)(=O)N(C)C[C@H]2Oc3c(NC(=O)c4cc(C)nn4C)cccc3C(=O)N([C@H](C)CO)C[C@H]2C)cc1	.	-1	.	14	-3	.
CC(=O)NC(=S)Nc1ccc(NC(=S)NC(=O)/C=C/c2ccco2)cc1	-1	14*	-1	-11	.	-5
O=C(NCc1ccccc1)C(c1ccncc1)n1c(=O)c(-c2cc3ccccc3[nH]2)nc2ccccc21 (stereo unspecified)	.	-1	.	-10	.	.
C(=N\Nc1nc2ccccc2[nH]1)/c1ccc2ncccc2c1	9	-3	45*	-7	-5	1
COc1ccccc1S(=O)(=O)N1CC[C@@H]2[C@@H](CO)N(C)c3ccc(-c4ccc(F)cc4)cc3[C@@H]21	.	12*	.	-4	7	.
CCOC(=O)c1c(NC(=O)Cn2nc(C(=O)O)c3ccccc3c2=O)sc2c1CCC(C)C2 (stereo unspecified)	-27	1	2	-6	.	-8
CC(=O)N1[C@@H]2Cn3c(cccc3=O)[C@H]1[C@@H](C(=O)NCC1CCCCC1)[C@@H]2CO	.	-2	.	59*	8	.
SMILES	PvdQ inh	CFTR F508del cor	N-glyco inh	RAD52 anneal inh	RAD54 branch	dFosB activator
CCOC(=O)c1ccc(-c2c(-c3cc(OC)c(OC)c(OC)c3)noc2C)cc1F	-14	16*	17	-19	2	-8
COc1ccc(C(=O)C=Cc2ccc3c(c2)OCO3)cc1OC	.	2	6	-5	.	.
COc1ccc2c3c([nH]c2c1)[C@@H](CO)N(Cc1ccc(Cl)cc1)CC31CCN(Cc2nccs2)CC1	.	3	.	-42	.	.
Cc1ccc(C(=O)NCC(=O)OCC(=O)NC(C)c2ccccc2)s1 (stereo unspecified)	1	15*	3	4	.	7
O=C(CCCCCCC(=O)Nc1ccccc1)NO	-14	.	858*	-6	-5	3
C/C(=N\O)c1ccc2c(c1)OCCO2	6	2	2	-16	1	-9
COc1ccccc1NS(=O)(=O)c1cccc(NC(=O)Nc2ccccc2)c1	-1	3	-4	5	8	0
CC[C@H]1OC(=O)[C@H](C)[C@@H](O[C@H]2C[C@@](C)(OC)[C@@H](O)[C@H](C)O2)[C@H](C)[C@@H](O[C@@H]2O[C@H](C)C[C@H](N(C)C)[C@H]2O)[C@](C)(O)C[C@@H](C)C(=O)[C@H](C)[C@@H](O)[C@]1(C)O	-1	9.0*	3	3	-7	-5
O=C(C1CC1)N1C[C@@H]2[C@H](c3ccccc31)[C@@H](CO)N2C(=O)Nc1cccc(F)c1	.	-2	.	-14	-14	.
COc1cccc(NC(=O)COC(=O)c2c(NC(C)=O)sc(C)c2C)c1	-10	1	-1	-21	-5	0
COc1nc(N)nc(NC(=O)c2cccs2)c1N=O	-15	11*	6	-11	2	1
COCCCNC(=O)c1c(NC(=O)C2COc3ccccc3O2)sc2c1CCCC2 (stereo unspecified)	-5	.	0	.	-5	-8
C/C=C/c1ccc(C2[C@@H]3CN(Cc4ccc5c(c4)OCO5)C[C@H]2N3)cc1 (stereo partly specified)	.	-2	.	61*!	.	.
O=C(COc1ccccc1CNCc1ccccc1)Nc1ccccc1	-9	.	47*	.	.	-1
Cc1cc(C)cc(NC(=O)/C(C#N)=C/c2cn(CC(=O)NCc3ccco3)c3ccccc23)c1	7	.	10	.	.	33*
CCS(=O)(=O)NCC[C@H]1CC[C@H](NC(=O)C2CCCCC2)[C@@H](CO)O1	.	-1	.	.	.	.
O=C(NCc1ccccc1)C1Cc2c(-c3cccc(F)c3)ccnc2O1 (stereo unspecified)	.	9.1*	35*	-57	2	.
CS(=O)(=O)N1CC2(C1)[C@H](c1ccccc1)[C@@H](CO)N2C(=O)C1CCC1	.	1	.	-5	.	.
COc1ccc2c3c([nH]c2c1)[C@@H](CO)N(C(=O)c1cccc(F)c1)CC31CCN(S(=O)(=O)c2cccs2)CC1	.	-1	.	-5	.	.
